Results published in PMC7862700, “An all-to-all approach to the identification of sequence-specific readers for epigenetic DNA modifications on cytosine”.

How the values were obtained:
Experiment in all cases: DAPPL (digital affinity profiling via proximity ligation, sequencing); 10 mM Tris-HCl pH 7.5, 50 mM NaCl, 1 mM DTT, 4% glycerol, room temperature, 30 min; GST-TFs on glutathione beads, 16-mer random dsDNA library, 0.1% formaldehyde crosslink after washing; high values mean tight binding
FLI1 = target: T1, FLI1 (Homo sapiens, UniProt Q01543 1-452); conditions: protein: recombinant; tags: N-terminal GST; dsDNA, one strand shown
T1 sequence: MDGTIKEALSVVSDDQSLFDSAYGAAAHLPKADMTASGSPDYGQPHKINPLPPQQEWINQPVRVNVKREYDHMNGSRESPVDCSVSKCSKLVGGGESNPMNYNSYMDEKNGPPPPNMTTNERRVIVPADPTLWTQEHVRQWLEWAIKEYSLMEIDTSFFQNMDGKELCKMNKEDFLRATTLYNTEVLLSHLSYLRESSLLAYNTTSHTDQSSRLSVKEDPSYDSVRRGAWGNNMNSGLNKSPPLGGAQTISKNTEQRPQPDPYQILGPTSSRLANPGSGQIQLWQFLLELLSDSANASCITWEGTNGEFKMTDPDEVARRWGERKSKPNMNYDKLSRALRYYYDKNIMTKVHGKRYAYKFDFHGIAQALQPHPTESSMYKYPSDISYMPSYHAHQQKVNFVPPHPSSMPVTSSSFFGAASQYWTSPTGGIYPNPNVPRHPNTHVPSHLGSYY
Method in brief: (§1)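 Pools of DNA-barcoded human transcription factors, expressed in yeast as GST fusions on glutathione beads and combined with a tag-only sample, were incubated with 200 nmole of a 16-mer random double-stranded DNA library. Incubation took 30 min at room temperature in Tris/NaCl/DTT/glycerol buffer and was followed by washing, 0.1% formaldehyde crosslinking, proximity ligation (BsaI/T4 ligase, 1 h, 37 °C), PCR amplification and sequencing on an Illumina NextSeq500. Binding signal is the ratio of a hexamer's read frequency for a factor to its frequency for the tag-only sample.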

ELK1 = target: T2, ELK1 (Homo sapiens, UniProt P19419 1-428); conditions: protein: recombinant; tags: N-terminal GST; dsDNA, one strand shown
T2 sequence: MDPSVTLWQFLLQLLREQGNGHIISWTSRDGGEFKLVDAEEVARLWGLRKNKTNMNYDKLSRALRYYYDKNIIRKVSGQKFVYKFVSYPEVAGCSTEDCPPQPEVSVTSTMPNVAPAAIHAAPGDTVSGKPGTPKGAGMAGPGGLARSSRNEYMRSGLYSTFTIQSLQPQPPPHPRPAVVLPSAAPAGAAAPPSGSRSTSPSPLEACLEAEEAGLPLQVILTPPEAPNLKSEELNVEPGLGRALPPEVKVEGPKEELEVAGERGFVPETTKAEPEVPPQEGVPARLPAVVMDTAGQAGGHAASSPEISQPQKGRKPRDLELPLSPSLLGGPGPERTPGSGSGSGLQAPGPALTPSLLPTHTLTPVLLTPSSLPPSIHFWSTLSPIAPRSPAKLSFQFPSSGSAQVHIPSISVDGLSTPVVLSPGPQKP
Method in brief: as §1

GABPA = target: T3, GABPA (Homo sapiens, UniProt Q06546 1-454); conditions: protein: recombinant; tags: N-terminal GST; dsDNA, one strand shown
T3 sequence: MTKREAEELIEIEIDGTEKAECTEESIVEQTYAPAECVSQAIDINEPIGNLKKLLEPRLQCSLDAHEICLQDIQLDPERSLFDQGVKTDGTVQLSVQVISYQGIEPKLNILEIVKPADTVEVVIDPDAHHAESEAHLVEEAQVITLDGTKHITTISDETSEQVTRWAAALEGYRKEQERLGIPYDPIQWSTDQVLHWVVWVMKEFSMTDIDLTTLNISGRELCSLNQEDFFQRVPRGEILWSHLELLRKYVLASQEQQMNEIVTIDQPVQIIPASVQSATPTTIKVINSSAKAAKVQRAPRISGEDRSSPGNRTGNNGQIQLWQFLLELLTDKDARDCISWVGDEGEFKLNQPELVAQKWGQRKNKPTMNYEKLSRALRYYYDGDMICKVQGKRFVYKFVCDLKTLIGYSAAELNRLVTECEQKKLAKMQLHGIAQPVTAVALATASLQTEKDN
Method in brief: as §1

ERG = target: T4, ERG (Homo sapiens, UniProt P11308 1-479); conditions: protein: recombinant; tags: N-terminal GST; dsDNA, one strand shown
T4 sequence: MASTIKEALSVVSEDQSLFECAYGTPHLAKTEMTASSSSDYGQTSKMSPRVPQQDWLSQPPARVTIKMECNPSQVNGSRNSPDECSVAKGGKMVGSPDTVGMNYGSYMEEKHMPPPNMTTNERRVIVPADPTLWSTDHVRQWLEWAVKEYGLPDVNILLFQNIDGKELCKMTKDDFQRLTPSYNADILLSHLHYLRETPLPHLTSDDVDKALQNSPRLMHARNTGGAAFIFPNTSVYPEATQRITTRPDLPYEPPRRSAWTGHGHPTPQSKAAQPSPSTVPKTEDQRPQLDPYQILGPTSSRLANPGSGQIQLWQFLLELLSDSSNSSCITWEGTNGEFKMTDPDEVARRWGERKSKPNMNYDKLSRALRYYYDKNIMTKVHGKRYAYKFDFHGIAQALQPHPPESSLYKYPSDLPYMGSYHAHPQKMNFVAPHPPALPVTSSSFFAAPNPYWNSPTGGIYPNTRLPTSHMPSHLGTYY
Method in brief: as §1

ELF1 = ELF1 (Homo sapiens, UniProt P32519 1-619); conditions: protein: recombinant; tags: N-terminal GST; dsDNA, one strand shown
ELF1, sequence (P32519 whole entry): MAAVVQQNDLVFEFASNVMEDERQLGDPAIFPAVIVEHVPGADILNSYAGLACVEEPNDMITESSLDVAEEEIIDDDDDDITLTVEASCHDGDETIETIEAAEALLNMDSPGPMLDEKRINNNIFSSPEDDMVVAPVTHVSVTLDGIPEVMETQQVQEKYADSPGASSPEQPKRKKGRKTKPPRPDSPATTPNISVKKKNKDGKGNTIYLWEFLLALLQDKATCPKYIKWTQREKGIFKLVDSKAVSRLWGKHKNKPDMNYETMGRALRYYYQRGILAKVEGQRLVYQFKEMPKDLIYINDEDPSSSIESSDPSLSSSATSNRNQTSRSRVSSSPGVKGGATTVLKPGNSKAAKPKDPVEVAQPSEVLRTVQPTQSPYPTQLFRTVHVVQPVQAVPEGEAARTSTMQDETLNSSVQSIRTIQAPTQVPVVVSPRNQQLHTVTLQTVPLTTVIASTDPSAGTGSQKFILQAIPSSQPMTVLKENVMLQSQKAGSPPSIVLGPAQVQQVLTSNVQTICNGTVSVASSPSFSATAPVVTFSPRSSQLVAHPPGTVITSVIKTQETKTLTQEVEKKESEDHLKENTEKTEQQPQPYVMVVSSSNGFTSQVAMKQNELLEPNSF
Method in brief: as §1

EHF = target: T5, EHF (Homo sapiens, UniProt Q9NZC4 1-300); conditions: protein: recombinant; tags: N-terminal GST; dsDNA, one strand shown
T5 sequence: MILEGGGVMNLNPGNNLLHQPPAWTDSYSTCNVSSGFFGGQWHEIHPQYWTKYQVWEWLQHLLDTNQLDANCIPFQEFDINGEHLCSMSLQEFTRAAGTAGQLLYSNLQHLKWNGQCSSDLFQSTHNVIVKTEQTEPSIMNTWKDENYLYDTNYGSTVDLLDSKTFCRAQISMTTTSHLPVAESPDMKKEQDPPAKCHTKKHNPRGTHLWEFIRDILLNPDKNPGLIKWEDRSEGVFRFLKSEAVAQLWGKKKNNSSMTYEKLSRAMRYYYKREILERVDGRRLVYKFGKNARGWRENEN
Method in brief: as §1

SPI1 = SPI1 (Homo sapiens, UniProt P17947 1-270); conditions: protein: recombinant; tags: N-terminal GST; dsDNA, one strand shown
Method in brief: as §1

SPIB = SPIB (Homo sapiens, UniProt Q01892 1-262); conditions: protein: recombinant; tags: N-terminal GST; dsDNA, one strand shown
SPIB, sequence (Q01892 whole entry): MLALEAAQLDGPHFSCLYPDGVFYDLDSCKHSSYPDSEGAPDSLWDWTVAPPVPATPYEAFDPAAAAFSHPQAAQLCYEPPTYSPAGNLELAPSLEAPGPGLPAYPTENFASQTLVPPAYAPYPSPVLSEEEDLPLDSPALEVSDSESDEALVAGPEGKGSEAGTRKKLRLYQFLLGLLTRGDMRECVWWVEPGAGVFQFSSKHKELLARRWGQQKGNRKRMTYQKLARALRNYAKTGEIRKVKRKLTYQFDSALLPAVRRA
Method in brief: as §1

ELK3 = target: T6, ELK3 (Homo sapiens, UniProt P41970 1-407); conditions: protein: recombinant; tags: N-terminal GST; dsDNA, one strand shown
T6 sequence: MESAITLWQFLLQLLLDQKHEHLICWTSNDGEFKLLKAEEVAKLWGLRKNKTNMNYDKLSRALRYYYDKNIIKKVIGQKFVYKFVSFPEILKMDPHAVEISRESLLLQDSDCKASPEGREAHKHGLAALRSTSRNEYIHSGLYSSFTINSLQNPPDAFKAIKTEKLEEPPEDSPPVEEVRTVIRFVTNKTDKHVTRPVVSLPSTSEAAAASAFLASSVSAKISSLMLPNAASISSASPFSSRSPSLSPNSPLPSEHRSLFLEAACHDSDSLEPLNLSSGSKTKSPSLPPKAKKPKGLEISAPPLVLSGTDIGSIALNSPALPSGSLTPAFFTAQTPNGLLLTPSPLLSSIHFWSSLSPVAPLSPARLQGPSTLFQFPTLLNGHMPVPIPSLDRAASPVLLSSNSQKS
Method in brief: as §1

FEV = target: T7, FEV (Homo sapiens, UniProt Q99581 1-238); conditions: protein: recombinant; tags: N-terminal GST; dsDNA, one strand shown
T7 sequence: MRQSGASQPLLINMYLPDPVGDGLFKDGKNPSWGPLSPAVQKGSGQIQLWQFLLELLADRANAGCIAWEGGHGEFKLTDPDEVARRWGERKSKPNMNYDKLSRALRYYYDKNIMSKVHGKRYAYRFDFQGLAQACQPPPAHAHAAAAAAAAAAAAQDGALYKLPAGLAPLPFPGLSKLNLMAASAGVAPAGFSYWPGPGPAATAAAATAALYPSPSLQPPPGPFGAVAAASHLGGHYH
Method in brief: as §1

ETV5 = ETV5 (Homo sapiens, UniProt P41161 1-510); conditions: protein: recombinant; tags: N-terminal GST; dsDNA, one strand shown
ETV5, sequence (P41161 whole entry): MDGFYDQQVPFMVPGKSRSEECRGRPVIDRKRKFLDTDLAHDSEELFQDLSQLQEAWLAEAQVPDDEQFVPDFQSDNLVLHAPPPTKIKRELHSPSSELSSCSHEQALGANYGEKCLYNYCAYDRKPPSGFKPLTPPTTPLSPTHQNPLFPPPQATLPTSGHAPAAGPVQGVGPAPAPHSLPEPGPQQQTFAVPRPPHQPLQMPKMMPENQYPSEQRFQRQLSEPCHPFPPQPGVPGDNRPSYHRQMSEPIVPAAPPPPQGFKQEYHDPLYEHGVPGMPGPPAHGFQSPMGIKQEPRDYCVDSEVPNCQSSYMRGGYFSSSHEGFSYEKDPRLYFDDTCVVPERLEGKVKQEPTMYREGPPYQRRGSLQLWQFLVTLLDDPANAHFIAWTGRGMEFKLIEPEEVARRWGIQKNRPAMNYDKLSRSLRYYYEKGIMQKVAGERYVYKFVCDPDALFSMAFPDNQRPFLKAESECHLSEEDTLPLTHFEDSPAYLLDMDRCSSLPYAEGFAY
Method in brief: as §1

HSF1 = HSF1 (Homo sapiens, UniProt Q00613 1-529); conditions: protein: recombinant; tags: N-terminal GST; chain copies: 3; dsDNA, one strand shown
HSF1, sequence (Q00613 whole entry): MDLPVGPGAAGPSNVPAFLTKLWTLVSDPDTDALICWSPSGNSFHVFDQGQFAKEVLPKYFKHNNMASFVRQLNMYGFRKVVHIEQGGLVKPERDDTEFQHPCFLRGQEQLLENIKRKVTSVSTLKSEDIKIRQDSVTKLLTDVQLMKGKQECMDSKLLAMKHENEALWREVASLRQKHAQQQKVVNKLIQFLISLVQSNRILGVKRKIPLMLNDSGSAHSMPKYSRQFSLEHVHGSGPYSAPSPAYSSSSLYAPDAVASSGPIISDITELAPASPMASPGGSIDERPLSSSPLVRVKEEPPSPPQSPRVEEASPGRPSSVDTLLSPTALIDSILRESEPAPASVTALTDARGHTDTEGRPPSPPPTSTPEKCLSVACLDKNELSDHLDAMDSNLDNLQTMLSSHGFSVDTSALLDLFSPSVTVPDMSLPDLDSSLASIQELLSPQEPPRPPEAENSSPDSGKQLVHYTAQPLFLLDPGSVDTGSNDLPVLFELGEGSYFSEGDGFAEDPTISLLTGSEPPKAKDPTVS
Method in brief: as §1

SPIC = target: T8, SPIC (Homo sapiens, UniProt Q8N5J4 1-248); conditions: protein: recombinant; tags: N-terminal GST; dsDNA, one strand shown
T8 sequence: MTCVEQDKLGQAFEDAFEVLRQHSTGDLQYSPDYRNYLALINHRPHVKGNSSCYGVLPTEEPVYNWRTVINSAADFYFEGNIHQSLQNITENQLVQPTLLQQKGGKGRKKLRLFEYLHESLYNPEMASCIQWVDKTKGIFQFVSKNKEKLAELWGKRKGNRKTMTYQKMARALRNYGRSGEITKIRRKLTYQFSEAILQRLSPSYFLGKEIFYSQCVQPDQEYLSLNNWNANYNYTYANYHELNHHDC
Method in brief: as §1

ELF4 = ELF4 (Homo sapiens, UniProt Q99607 1-663); conditions: protein: recombinant; tags: N-terminal GST; dsDNA, one strand shown
ELF4, sequence (Q99607 whole entry): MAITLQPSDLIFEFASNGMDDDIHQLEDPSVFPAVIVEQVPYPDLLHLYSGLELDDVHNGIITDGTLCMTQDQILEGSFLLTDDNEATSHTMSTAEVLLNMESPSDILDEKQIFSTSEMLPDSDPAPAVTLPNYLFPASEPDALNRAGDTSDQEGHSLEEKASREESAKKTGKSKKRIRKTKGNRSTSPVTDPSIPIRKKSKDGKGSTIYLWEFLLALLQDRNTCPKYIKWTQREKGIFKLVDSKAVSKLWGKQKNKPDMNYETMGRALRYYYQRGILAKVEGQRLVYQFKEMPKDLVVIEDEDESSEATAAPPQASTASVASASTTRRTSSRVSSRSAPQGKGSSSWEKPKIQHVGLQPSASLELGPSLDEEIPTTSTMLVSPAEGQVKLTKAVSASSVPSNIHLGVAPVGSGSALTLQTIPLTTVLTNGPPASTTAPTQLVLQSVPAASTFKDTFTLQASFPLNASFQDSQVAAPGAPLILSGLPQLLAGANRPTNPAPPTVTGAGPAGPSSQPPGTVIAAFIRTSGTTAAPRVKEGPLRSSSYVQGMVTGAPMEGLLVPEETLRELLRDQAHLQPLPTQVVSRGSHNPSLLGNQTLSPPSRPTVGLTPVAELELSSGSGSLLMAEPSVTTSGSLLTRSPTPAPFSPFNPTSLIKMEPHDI
Method in brief: as §1

ELK4 = target: T9, ELK4 (Homo sapiens, UniProt P28324-2 1-405); conditions: protein: recombinant; tags: N-terminal GST; dsDNA, one strand shown
T9 sequence: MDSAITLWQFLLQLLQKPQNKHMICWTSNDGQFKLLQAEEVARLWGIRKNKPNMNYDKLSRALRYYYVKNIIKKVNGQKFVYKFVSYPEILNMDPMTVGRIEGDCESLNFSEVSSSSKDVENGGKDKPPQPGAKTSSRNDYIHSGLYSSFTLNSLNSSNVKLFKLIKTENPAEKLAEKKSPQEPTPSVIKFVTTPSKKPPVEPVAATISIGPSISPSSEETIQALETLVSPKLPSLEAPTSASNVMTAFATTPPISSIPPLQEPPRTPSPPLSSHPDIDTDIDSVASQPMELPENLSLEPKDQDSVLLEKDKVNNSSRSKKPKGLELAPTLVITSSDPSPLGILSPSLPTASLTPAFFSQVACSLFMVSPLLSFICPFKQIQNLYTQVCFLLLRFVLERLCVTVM
Method in brief: as §1

ETV2 = target: T10, ETV2 (Homo sapiens, UniProt O00321 1-342); conditions: protein: recombinant; tags: N-terminal GST; dsDNA, one strand shown
T10 sequence: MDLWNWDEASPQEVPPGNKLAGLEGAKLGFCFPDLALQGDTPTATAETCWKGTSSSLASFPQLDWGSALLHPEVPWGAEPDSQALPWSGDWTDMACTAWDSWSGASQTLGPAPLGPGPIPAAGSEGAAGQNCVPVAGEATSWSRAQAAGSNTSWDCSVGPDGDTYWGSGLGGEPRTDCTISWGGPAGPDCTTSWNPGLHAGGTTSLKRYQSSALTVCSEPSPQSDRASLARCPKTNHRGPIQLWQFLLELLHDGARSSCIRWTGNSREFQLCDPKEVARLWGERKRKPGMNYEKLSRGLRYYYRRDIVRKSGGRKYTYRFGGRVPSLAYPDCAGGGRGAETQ
Method in brief: as §1

ELF3 = target: T11, ELF3 (Homo sapiens, UniProt P78545 1-371); conditions: protein: recombinant; tags: N-terminal GST; dsDNA, one strand shown
T11 sequence: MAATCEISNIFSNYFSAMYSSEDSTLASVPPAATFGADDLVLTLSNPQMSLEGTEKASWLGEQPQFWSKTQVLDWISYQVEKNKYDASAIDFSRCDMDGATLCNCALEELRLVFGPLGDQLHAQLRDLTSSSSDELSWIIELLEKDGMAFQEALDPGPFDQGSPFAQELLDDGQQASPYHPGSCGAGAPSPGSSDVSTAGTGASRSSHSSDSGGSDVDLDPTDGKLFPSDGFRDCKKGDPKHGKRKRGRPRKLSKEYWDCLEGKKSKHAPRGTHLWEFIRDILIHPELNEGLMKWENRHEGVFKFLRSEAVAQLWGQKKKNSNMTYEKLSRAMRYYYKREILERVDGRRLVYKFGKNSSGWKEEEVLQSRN
Method in brief: as §1

CRX = CRX (Homo sapiens, UniProt O43186 1-299); conditions: protein: recombinant; tags: N-terminal GST; dsDNA, one strand shown
CRX, sequence (O43186 whole entry): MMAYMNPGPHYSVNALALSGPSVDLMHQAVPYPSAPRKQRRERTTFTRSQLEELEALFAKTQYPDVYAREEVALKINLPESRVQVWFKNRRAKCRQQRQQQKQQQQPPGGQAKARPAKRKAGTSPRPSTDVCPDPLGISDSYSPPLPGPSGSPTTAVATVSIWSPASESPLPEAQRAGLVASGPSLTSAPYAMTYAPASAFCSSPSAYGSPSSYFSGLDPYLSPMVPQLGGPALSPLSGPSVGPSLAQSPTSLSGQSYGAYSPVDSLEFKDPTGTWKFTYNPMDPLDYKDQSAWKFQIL
Method in brief: as §1

ETV1 = ETV1 (Homo sapiens, UniProt P50549 1-477); conditions: protein: recombinant; tags: N-terminal GST; dsDNA, one strand shown
ETV1, sequence (P50549 whole entry): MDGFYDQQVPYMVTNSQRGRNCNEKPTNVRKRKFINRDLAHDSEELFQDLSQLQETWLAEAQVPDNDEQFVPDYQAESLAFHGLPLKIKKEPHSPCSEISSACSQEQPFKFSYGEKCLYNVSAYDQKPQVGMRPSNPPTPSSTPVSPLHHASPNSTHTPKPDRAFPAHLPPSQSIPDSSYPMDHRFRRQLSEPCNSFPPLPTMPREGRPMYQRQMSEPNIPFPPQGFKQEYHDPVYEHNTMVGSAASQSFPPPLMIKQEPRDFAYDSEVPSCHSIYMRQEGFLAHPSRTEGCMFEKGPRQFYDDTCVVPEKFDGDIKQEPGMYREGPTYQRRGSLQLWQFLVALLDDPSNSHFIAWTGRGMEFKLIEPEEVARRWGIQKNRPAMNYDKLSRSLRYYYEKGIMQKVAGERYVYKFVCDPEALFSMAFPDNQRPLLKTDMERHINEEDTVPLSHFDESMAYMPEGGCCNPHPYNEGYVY
Method in brief: as §1

CTGTCT
binding signal (FLI1): 1.35 fold enrichment (6-mer frequency, TF over GST control) | binding signal (ELK1): 1.3 fold enrichment (6-mer frequency, TF over GST control) | binding signal (GABPA): 1.31 fold enrichment (6-mer frequency, TF over GST control) | binding signal (ERG): 1.46 fold enrichment (6-mer frequency, TF over GST control) | binding signal (ELF1): 1.35 fold enrichment (6-mer frequency, TF over GST control) | binding signal (EHF): 1.35 fold enrichment (6-mer frequency, TF over GST control) | binding signal (SPI1): 1.33 fold enrichment (6-mer frequency, TF over GST control) | binding signal (SPIB): 1.3 fold enrichment (6-mer frequency, TF over GST control) | binding signal (ELK3): 1.62 fold enrichment (6-mer frequency, TF over GST control) | binding signal (FEV): 1.42 fold enrichment (6-mer frequency, TF over GST control) | binding signal (ETV5): 1.4 fold enrichment (6-mer frequency, TF over GST control) | binding signal (HSF1): 1.22 fold enrichment (6-mer frequency, TF over GST control) | binding signal (SPIC): 1.56 fold enrichment (6-mer frequency, TF over GST control) | binding signal (ELF4): 1.38 fold enrichment (6-mer frequency, TF over GST control) | binding signal (ELK4): 1.46 fold enrichment (6-mer frequency, TF over GST control) | binding signal (ETV2): 1.26 fold enrichment (6-mer frequency, TF over GST control) | binding signal (ELF3): 1.47 fold enrichment (6-mer frequency, TF over GST control) | binding signal (CRX): 1.09 fold enrichment (6-mer frequency, TF over GST control) | binding signal (ETV1): 1.4 fold enrichment (6-mer frequency, TF over GST control)
